Screening data from PubChem.
CSC inhib – cancer stem cell inhibition; cancer stem cell-like cells viability, luminescence; inhibition, % at 7.5 µM; 1.1% of 300,000 active; AID 2717; in the data active = inhibition above about 75%; tested in HMLE shEcad cells
ALR H2O2 inh – inhibitors of human sulfhydryl oxidase ALR; inhibition, % (no concentration beside the values); 3.8% of 290,000 active; P55789; purified ALR, DTT oxidation, H2O2 HRP-luminol luminescence;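 active = mean replicate inhibition above about 79%, with every replicate also reaching it, limit read from the data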
PP5 inh – inhibitors of human protein phosphatase 5 (PP5). purified PP5c, OMFP substrate fluorescence. P53041. 0.18% of 320,000 active. AID 1987. inhibition, % at 6.7 µM;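 active = inhibition above the campaign's mean inhibition across all tested compounds plus 3 SD, cut at about 9.5% in these data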;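 note: 0% = DMSO only and 100% = 100 µM cantharidin control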
Target sequence (P53041 whole entry, looked up): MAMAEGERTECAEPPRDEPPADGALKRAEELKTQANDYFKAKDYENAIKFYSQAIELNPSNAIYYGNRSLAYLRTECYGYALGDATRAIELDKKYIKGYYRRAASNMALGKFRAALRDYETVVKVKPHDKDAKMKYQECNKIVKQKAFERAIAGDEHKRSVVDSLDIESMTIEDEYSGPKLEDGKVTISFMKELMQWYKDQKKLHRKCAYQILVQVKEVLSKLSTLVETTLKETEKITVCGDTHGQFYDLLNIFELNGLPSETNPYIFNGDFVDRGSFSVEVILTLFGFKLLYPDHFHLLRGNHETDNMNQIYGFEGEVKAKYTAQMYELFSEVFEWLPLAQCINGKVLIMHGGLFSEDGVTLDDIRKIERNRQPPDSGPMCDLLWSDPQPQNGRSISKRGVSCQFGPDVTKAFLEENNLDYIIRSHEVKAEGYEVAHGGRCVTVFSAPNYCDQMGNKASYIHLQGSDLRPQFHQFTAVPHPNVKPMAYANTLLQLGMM
Calb FLC – affects C. albicans growth with fluconazole; growth inhibition, % (concentration not given with the values); 0.57% of 300,000 active; AID 1979; C. albicans CaCi-2 (fluconazole-resistant clinical isolate) + fluconazole, Alamar Blue growth, 48 h;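 active = growth inhibition above about 58% in most replicates, limit read from the data, passing the limit was not always enough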;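 note: all wells also contain fluconazole at 8 µg/ml as a sub-toxic cotreatment; 0% = median of DMSO wells and 100% = median of geldanamycin control wells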
PP1 counter – counter-screen for PP5 inhibitors: inhibitors of human PP1-alpha. purified PP1alpha, OMFP fluorescence. 0.9% of 320,000 active. P62136. inhibition, % at 6.7 µM;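 active = inhibition above the mean inhibition of all tested compounds plus 3 SD, computed separately for each screening campaign, cut at about 15% in these data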
An asterisk follows results filed as active; . = no result shown. An excerpt weighted towards active compounds, which were near 5.4% of everything screened.

SMILES | CSC inhib | ALR H2O2 inh | PP5 inh | Calb FLC | PP1 counter
COc1ccc(N(CC(=O)O)S(=O)(=O)c2ccc(OC)c(OC)c2)cc1 | -7 | . | 2 | 2 | -1
Cc1nnc(SCC(=O)Nc2ccc(F)cc2)n(N)c1=O | 0 | -30 | 2 | -3 | -1
Cc1ccc(-c2n[nH]c(=S)n2/N=C/c2cccs2)cc1 | 8 | 8 | -1 | -3 | 0
Cc1ccc(NS(=O)(=O)c2ccc(C(=O)NCC(c3ccco3)N(C)C)cc2)cc1 (stereo not drawn) | . | -5 | -1 | -12 | -3
COc1cc(SC)ccc1C(=O)NCCN1CCOCC1 | -18 | -15 | -2 | -4 | 0
O=C(CCCN1C(=O)S/C(=C/c2ccccc2)C1=S)Nc1ccc(C(=O)O)cc1 | -7 | -2 | 2 | -3 | 3
Cc1ccc(NC(=O)c2cnccn2)c(OC(F)F)c1 | -9 | 1 | 0 | -18 | 1
Cn1cc(C(c2ccccn2)c2cn(C)c3ccccc23)c2ccccc21 | -8 | 4 | 1 | 94* | -2
O=C(COc1ccc(Br)cc1Br)NC(=S)N1CCCc2ccccc21 | . | 93* | 0 | -7 | 2
Cc1c(C)c(C)c(CN2CCCC2)c(C)c1C | 46 | -7 | 0 | -7 | -4
O=C(c1ccco1)N1CCN=C1SCc1c(F)cccc1Cl | 2 | 9 | 2 | 2 | 0
CCN(c1ccccc1)S(=O)(=O)c1ccc(Cl)c(NC(=O)COC(=O)c2cc(O)c3ccccc3c2O)c1 | 103* | -37 | 3 | 1 | 14
c1ccc(COc2ccccc2CNC2CCCC2)cc1 | -14 | 3 | -1 | -24 | 3
N#CC(C#N)=CNc1cccnc1 | -3 | 2 | -1 | -9 | -3
COc1ccccc1N1CCN(CCc2n[nH]c(=S)n2-c2ccccc2)CC1 | -2 | 97* | -2 | 27 | -3
S=C(Nc1ccccc1)N1CCCN1c1ccccc1 | 3 | 87* | 3 | 0 | -1
O=S(=O)(Nc1ncccn1)c1ccc(NC(=S)Nc2ccccc2)cc1 | . | 3 | 0 | 28 | -8
Cc1ccccc1N1CCN(C(=O)c2ccc(Oc3ccc(C(F)(F)F)cn3)cc2)CC1 | 87* | -37 | 4 | -4 | 3
CCOc1cc2c(C#N)c(N3CCCC3)nc(N)c2c(N)n1 | -27 | 48 | 1 | 10 | 1
COC(=O)c1c(C(=O)OC)c(-c2ccc(OC)cc2)n2c1CS(=O)C2 (stereo not drawn) | -3 | -8 | 1 | 26 | 1
COc1cc(C(=O)NCCNC(=O)c2ccc(C)nc2)cc(OC)c1OC | 0 | 5 | 2 | 0 | 0
O=C(Cn1cc(C(=O)COc2ccccc2)c2ccccc21)NCc1ccco1 | -13 | -4 | -1 | -2 | 17*
CCSC1=NCCN1C(=O)c1c(-c2ccccc2Cl)noc1C | -9 | 0 | 2 | 43 | -4
COc1ccc(C2NC(=O)NC(C)=C2[N+](=O)[O-])cc1OC (stereo not drawn) | -1 | 10 | -1 | 10 | -3
CC1=NN(C(N)=S)C(=O)C1N=Nc1c(Cl)cc([N+](=O)[O-])cc1Cl (stereo not drawn) | 28 | 26 | 2 | 5 | 3
SMILES | CSC inhib | ALR H2O2 inh | PP5 inh | Calb FLC | PP1 counter
COc1ccc(C)cc1-n1c(-c2ccncc2)n[nH]c1=S | -3 | 14 | 1 | -4 | -4
Cc1ccc(SC[C@H](CC(C)C)N2CCN(CCc3ccccc3)CCC2=O)cc1 | . | . | . | -19 | .
COc1cc(NC(=O)c2cc(C)on2)cc(C(=O)Nc2cccc(C(F)(F)F)c2)c1 | 88* | -2 | 7 | 45 | -1
CCCCNC(=O)CS(=O)Cc1nc(-c2cccs2)oc1C (stereo not drawn) | -2 | 98* | 0 | 2 | 1
O=C(NCc1n[nH]c(=S)n1-c1ccccc1)c1ccco1 | -11 | . | 1 | -12 | -3
CN(C)c1ccc(/C=N/N=C2/SC(CC(=O)O)C(=O)N2c2ccc(O)cc2)cc1 (stereo not drawn) | 1 | 97* | 1 | -6 | -1
c1ccc(N2CCN(c3ncccn3)CC2)cc1 | -14 | 98* | 2 | 2 | 2
CSCc1ccc(C(=O)N2CCCC(Nc3ccc4c(c3)OCCO4)C2)o1 (stereo not drawn) | 3 | 99* | 4 | -1 | -5
CN(C)c1ccnc2sc(C(N)=O)c(N)c12 | 5 | 14 | 1 | 17 | -3
CCOc1ccccc1Nc1nnc(SCC(=O)NC(Cc2c[nH]c3ccccc23)C(=O)O)s1 (stereo not drawn) | -14 | 53 | 0 | -1 | -2
CN1CC2([N+](=O)[O-])CC=C(OCCO)C([N+](=O)[O-])(C1)C2 (stereo not drawn) | -15 | -2 | -1 | 113* | -4
COc1ccc(CNc2ncnc(N)n2)cc1 | 26 | -6 | 4 | 7 | -1
COc1ccc2nc(N3CCCCC3)c(/C=C3\SC(=S)NC3=O)cc2c1 | 121* | 5 | 5 | -4 | -1
CN1C(=O)CC(C(=O)O)SC1=Nc1cc(Cl)c(O)c(Cl)c1 (stereo not drawn) | 1 | 99* | 1 | 12 | 0
O=C(/C=C/c1ccccc1[N+](=O)[O-])c1ccc(F)cc1 | 6 | 98* | 0 | 2 | 3
CCN1CCCc2cc(CN(CCN3CCOCC3)C(=S)Nc3ccc(C)cc3)ccc21 | 2 | 99* | 2 | -10 | 3
O=C(CCN1CCCCO1)N1CCCC(N2CCN(c3ccc(F)cc3)CC2)C1 (stereo not drawn) | 13 | 97* | 4 | 22 | -3
CCCn1c(Nc2nc3ccccc3n2C)nc2ccccc21 | 104* | 34 | 1 | 102* | 4
CN(C)S(=O)(=O)c1ccc(C(=O)N2CCN=C2SCc2cccnc2)cc1 | . | 99* | -2 | -5 | -1
C(#Cc1ccccc1)C[N+]1(CC#Cc2ccccc2)CCCCC1 | 2 | -3 | 3 | 82* | 3
O=C(C1=C(O)C(=O)N(CCN2CCOCC2)C1c1cccc(Br)c1)c1cc2ccccc2o1 (stereo not drawn) | -8 | 35 | 1 | 35 | 19*
CC(C)c1ccc(NC2CCCN(C(=O)CC3CCCC3)C2)cc1 (stereo not drawn) | 5 | 79* | -1 | -3 | 5
Cc1nnc(NC(=O)CSc2nc3c(c(=O)n2C)SC(C)C3)s1 (stereo not drawn) | -20 | -11 | 1 | -2 | -2
O=C(Nc1c(F)cc(F)cc1Br)c1cc(-c2ccc(O)cc2)on1 | 37 | 99* | 4 | -14 | -1
CCCN1Cc2cccc(C(=O)N3CCN(c4ccccc4)CC3)c2C1=O | -8 | 58 | 0 | -18 | -4
SMILES | CSC inhib | ALR H2O2 inh | PP5 inh | Calb FLC | PP1 counter
CC1CC(NC(=O)CC#N)CC(C)(C)C1 (stereo not drawn) | -6 | 0 | 1 | -24 | -2
Cc1[nH]c(=O)nc(SCc2ccc(Cl)c(Cl)c2)c1C#N | 2 | -26 | 3 | -11 | -1
Cc1ccn2c(NC3CCCCC3)c(-c3cccc(SC4CCCCC4)c3)nc2c1 | 100* | -1 | . | . | .
O=C(O)c1ccc2nc(-c3ccccc3)sc2c1 | 1 | . | 0 | -6 | 0
Cc1ccc(N2C(=O)CC(N(CCc3ccccc3)C(=S)Nc3ccc(N(C)C)cc3)C2=O)cc1 (stereo not drawn) | 95* | -6 | 2 | -19 | -2
COc1ccc(/C=N/Nc2cc(C)nc3ccc(OC)cc23)c(OC)c1 | 101* | 86* | 2 | -31 | 14
